Sampled rows, rich in hits. Any-hit rate of the full collection: about 21%.
Cycloheximide cs = affects cycloheximide protein synthesis inhibition readout, counter-screen; cell reporter, cycloheximide protein synthesis inhibition counterscreen; max response, %; actives 12% (n = 300,000); in the data active = max response mostly above about 13%, no sharp cut-off; inactive = mostly below about 14%; also: read at 38.3 µM for the half of the compounds with a filed dose
Shiga toxin inh = blocks Shiga toxin action in Vero cells. Vero cells, Shiga toxin protein synthesis inhibition reporter. inhibition, % at 38.7 µM. actives 9.2% (n = 290,000); in the data active = inhibition mostly above about 28%, no sharp cut-off; inactive = mostly below about 43%
Pf growth 48h = inhibits P. falciparum growth in the first generation, 48 h | P. falciparum luciferase growth in erythrocytes, 48 h | Potency, µM (titrated, usually from 28.7 µM), actives largely listed as inhibitors | actives 5.9% (n = 310,000) | AID 504832
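In quantitative HTS format, infected erythrocytes bearing luciferase-reporter parasites were treated for a single generation at 37 C. Luminescence after adding detection reagent served as the growth measure.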
Pf growth 96h = P. falciparum growth inhibition at 96 hours; P. falciparum luciferase reporter growth, 96 h; Potency, µM (titrated, usually from 28.7 µM), hits mostly inhibitors; actives 6.9% (n = 320,000)
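Infected RBCs, 2% Hct / 0.05% parasitemia final; luciferase-reporter P. falciparum; cpd 96 h, 37 C, 5% CO2; luciferase detection reagent; luminescence.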
Large screens that a line does not name were inactive. Unless noted, calls follow the shape of the dose curve; as a rule, active = well fitted inhibition curve with a large enough effect; inconclusive = small, poorly fitted or top-dose-only effect, or another doubt; inactive = no such curve, though single readings can be large or run the other way.

CC(C)(C)C(=O)CN1C2=NCCCN2c2ccccc21	Pf growth 96h inconclusive (no result: Shiga toxin inh)
c1ccc2nc(-c3ccc(N4CCOCC4)cc3)ccc2c1	Cycloheximide cs 32.5, Shiga toxin inh 67.2
CCC(CC)NC(=O)Nc1ccc(F)cc1F	Pf growth 96h inconclusive
CC(C)N(Cc1ccccc1)C(=O)CN1C(=O)NC2(CCCC2)C1=O	none (no result: Cycloheximide cs, Shiga toxin inh)
Cc1cccc(NS(=O)(=O)c2ccc(C3CCCCC3)cc2)n1	Pf growth 48h 9.3µM (no result: Pf growth 96h)
O=C(Nc1cccc(Cl)c1)NC1CCN(C2CCCCC2)C1 (stereo not given)	Pf growth 48h inconclusive, Pf growth 96h 12µM (no result: Shiga toxin inh)
Cc1ccc(C(=O)N/C(=C\c2ccc(Cl)cc2)C(=O)NCCCN2CCOCC2)cc1	none
CCOC(=O)Cc1csc(N/N=C/c2ccccc2)n1	Cycloheximide cs 60.9, Shiga toxin inh 104.1
Clc1ccc(COn2c(-c3ccccc3)nc3ccccc32)cc1	Pf growth 48h inconclusive, Pf growth 96h inconclusive
CC(=O)Nc1cccc(NC(=O)C(=O)NCC(c2ccco2)N2CCc3ccccc3C2)c1 (stereo not given)	Pf growth 48h 12µM, Pf growth 96h inconclusive (no result: Cycloheximide cs, Shiga toxin inh)
O=C1Nc2ccccc2/C1=N/N=C/c1cccc(O)c1	Cycloheximide cs 49, Shiga toxin inh 48
Cn1c(NN)nc2sc3c(c2c1=O)CC(C)(C)OC3	Pf growth 48h inconclusive
CC1CCC(NC(=O)c2ccc3snnc3c2)CC1 (stereo not given)	Cycloheximide cs 40.8, Shiga toxin inh 50.3, Pf growth 96h inconclusive
CCOc1ccc(-n2ccnc(SCC(=O)Nc3cccc(OC)c3)c2=O)cc1	Pf growth 96h inconclusive (no result: Cycloheximide cs, Shiga toxin inh)
CCC(=O)N1CCN(c2ccccc2NC(=O)COc2cc(C)ccc2C(C)C)CC1	Pf growth 48h 3.29µM (no result: Pf growth 96h)
COc1ccc(/C(C)=N/Nc2nc(C)c(C(C)=O)s2)cc1	Cycloheximide cs 11.8, Shiga toxin inh 65.1, Pf growth 48h inconclusive
Cc1ccc(SCc2ccc(C(=O)Nc3nccs3)o2)cc1	Cycloheximide cs 38.3, Shiga toxin inh 80.9
O=C(Nc1ccccc1)/C(=C/c1ccc(F)cc1)NC(=O)c1ccco1	none
CC(=O)Nc1ccc(C2Nc3cc(C)c(C)cc3NC3=C2C(=O)CC(C)(C)C3)cc1 (stereo not given)	Cycloheximide cs 36, Shiga toxin inh 40, Pf growth 96h 8.3µM
CCn1cc(CN2CCC(n3nccc3NC(=O)c3ccccc3C)CC2)cn1	Pf growth 96h inconclusive
O=C(O)c1csc(Cc2ccccc2)n1	none
CC(C(=O)Nc1cccnc1)C1Sc2ccccc2NC1=O (stereo not given)	none
Clc1ccc(C2=NNC(=NCc3ccccc3)SC2)cc1	Shiga toxin inh 73.8, Pf growth 48h inconclusive, Pf growth 96h inconclusive
C/C(=N/OC(=O)c1ccccc1)c1oc(C)nc1C	Cycloheximide cs 51.3, Shiga toxin inh 63.8
CC(C)(C)c1ccc(-c2nc(N)nc(N)n2)cc1	Cycloheximide cs 33.2
Cc1ccc(C(=O)NCC(=O)N(C)CC(=O)Nc2ccccc2Br)s1	none (no result: Cycloheximide cs, Shiga toxin inh)
COc1ccc(CNC(=O)c2cc(-c3cccs3)on2)cc1	Cycloheximide cs 19 (no result: Pf growth 96h)
COc1cccc(NC(=O)C(=S)NC2CCCCC2)c1	Cycloheximide cs 50, Shiga toxin inh 106
Cc1ncoc1C(=O)N1CCc2c([nH]c3ccccc23)C1c1ccccc1F (stereo not given)	Pf growth 48h inconclusive
O=C(COc1ccc(S(=O)(=O)NC2CCCCC2)cc1Cl)NCc1ccc2c(c1)OCO2	none (no result: Pf growth 96h)
O=C(NNc1ccc(Cl)cc1)c1c(F)cccc1Cl	none
CCN(CC)c1ccc(C(=O)OCC(=O)Nc2cc(C)on2)cc1	none (no result: Cycloheximide cs, Shiga toxin inh)
O=C(NNC(=S)Nc1ccccc1)c1cccnc1	Cycloheximide cs 20, Shiga toxin inh 28
CCCCNC(=O)COC(=O)c1ccc(F)cc1Cl	Cycloheximide cs 13, Shiga toxin inh 76
CC(=O)c1cc(C(=O)c2ccccc2)sc1Nc1ccccc1	Cycloheximide cs 48, Shiga toxin inh 61
COC(=O)Nc1ccc(N2CCOCC2)c(S(=O)(=O)N2CCOCC2)c1	none
O=C(O)CCNC(=O)C12CC3CC(CC(C3)C1)C2	none
Cc1nn(CCCC(=O)Nc2nccs2)c(C)c1[N+](=O)[O-]	Pf growth 96h inconclusive
CCOC(=O)c1c(C)[nH]c(C)c1C(=O)COC(=O)c1ccc(S(=O)(=O)N(CC)CC)cc1	Pf growth 48h inconclusive, Pf growth 96h inconclusive
CN1/C(=C\C(=O)c2cccnc2)Sc2ccccc21	Cycloheximide cs 42, Shiga toxin inh 93, Pf growth 96h inconclusive
Cn1cc(C(=O)NC2CCCCCC2)c(=O)c2cc(S(=O)(=O)N3CCCC3)ccc21	none
Cc1ccc(NC(=O)c2cccs2)cc1NC(=O)c1ccco1	none
COC(=O)/C(=C\Nc1ccc(Cl)cc1Cl)NC(=O)c1ccc(Cl)cc1Cl	Cycloheximide cs 19.3, Shiga toxin inh 80.2

Screening data from PubChem BioAssay.
